Consider 61 molecules from PubChem BioAssay AID2314 (National Center for Advancing Translational Sciences (NCATS), 2010).

Molecules are shown by their SMILES. Where “and” joins values, the source holds several entries; their conditions need not be identical. Identical values can stand only once. The whole screen tested about 300,000 compounds, of which about 37,000 (12%) were called active. The sample as a whole holds a higher share of actives than the screen did. Values without a mark were called inactive. Cut-off read from the data, not from the text of the source: active = max response mostly above about 13% (no sharp cut-off); inactive = mostly below about 14%.

This assay can be described thus: Cycloheximide Counterscreen for Small Molecule Inhibitors of Shiga Toxin. Note: read at 38.3 µM for the half of the compounds with a filed dose; 0% is about no effect. As to conditions: cell reporter, cycloheximide protein synthesis inhibition counterscreen; stronger effect = higher value.
As to `CC(C)c1cc(C(=O)N/N=C/c2ccoc2)c(O)c(C(C)C)c1`, the max response was 6.52%. Then `CCc1ccccc1NC(=O)NCCN1CCCCC1`, with -2.65%; and `COc1ccc(/C=C2/C(=O)OCc3cc(OC)c(OC)cc32)c(OC)c1`, with -1.45%; and `CCNc1ccc(C(=O)OCC(=O)N2c3ccccc3NC(=O)C2(C)C)cc1[N+](=O)[O-]`, with -4.72%. Under `CCCCC(CC)CNCc1cccn1CCN1CCOCC1` (stereo unspecified) stands -0.53%; under `Clc1ccc(-c2csc(-c3ccncc3)n2)cc1`, 49.1% (active); under `Cn1ccc(NC(=O)Nc2ccc(Cl)cc2)n1`, 36.8% (active). Under `Cc1cc(C)cc(NC(=O)N2CCCCCCC2)c1` stands -5.05%; under `N=C1/C(=C/c2cccn2-c2cccc([N+](=O)[O-])c2)C(=O)N=C2SC=CN12`, -2.19%; under `Cc1cc(C)cc(C(=O)NCCN2CCOCC2)c1`, -3.62%.

Consider `CCOC(=O)CN1C(=O)C(=O)c2cc(C)ccc21`, for which the max response was -1.86%. Take `NNC(=O)CSc1nnc(-c2ccccc2)n1-c1ccccc1`: the max response was -4.61%. Then `O=C(CSc1ccc(-c2ccco2)nn1)Nc1cccc(F)c1`, with 26% (active); and `CSc1ccc(/C=N\NC(=O)COc2ccc(Cl)cc2Br)cc1`, with 11.1%; and `CCOC(=O)C(C)n1cnc2c(nnn2-c2cccc(OC)c2)c1=O` (stereo unspecified), with 35.4% (active).

On to `CCOC(=O)c1csc(NC(=O)Nc2cccc(OC)c2)n1`, for which the max response is 15% (active). Under `COc1ccc(-c2cc(C(=O)N(C)Cc3ccccc3)c3ccccc3n2)cc1` stands 10.1%; under `CCOC(CNC(=O)C(=O)NCC(c1ccco1)N1CCN(c2ccc(OC)cc2)CC1)OCC` (stereo unspecified), -5.43%. Then `Cc1cc(N/N=C/c2ccccc2F)c2ccccc2n1`, with -1.58%. Then `COc1ccc(C(=O)Nc2cccc(S(C)(=O)=O)c2)cc1`, with -2.97%. With `Cc1[nH]n(-c2cccc(Cl)c2)c(=O)c1-c1ccc(Cl)cc1`, the max response is 12.1%. As for `Cc1cccc(N2C(=O)N3[C@H](c4ccc(F)cc4)[C@@H]4C(=O)N(C5CCCCC5)C(=O)[C@@H]4[C@]3(Cc3ccccc3)C2=O)c1`, the max response was 1.33%.

As for `O=C(NCCN1CCN(C(=O)c2cccc([N+](=O)[O-])c2)CC1)C(=O)NCc1ccc(Cl)cc1`, the max response was 1.34%. Under `COc1ccc(SCCN2CCN(CC(C)C)CCC2=O)cc1` stands 4.3% and 7.92%; under `CC(=O)N1CCOc2ccc(S(=O)(=O)N3CCC(C(=O)Nc4ccccc4F)CC3)cc21`, -0.955%; under `COc1ccc(S(=O)(=O)N2CCOC2CNC(=O)C(=O)NCc2ccc(F)cc2)cc1` (stereo unspecified), -1.46%. Regarding `COc1ccc(C2C(C(C)=O)=C(O)C(=O)N2c2nccs2)cc1` (stereo unspecified), the max response was -3.41%. Then `O=C1CCN(Cc2ccccc2)CCN1[C@H](CSc1ccccc1)c1ccccc1`, with -1.82%; and `Cc1cc(C)c(S(=O)(=O)c2cc(F)ccc2C)c(=O)[nH]1`, with 2.04%; and `COc1cccc(-n2c(=S)[nH]c3c(oc4ccccc43)c2=O)c1`, with 18.5% (active). Then `O=C(NCCc1ccccc1)c1ccc2c(c1)N(Cc1ccccc1)CCS2`, with 38.6% (active); and `CCCOC(=O)c1c(NC(=O)c2cnn3c2NC(c2ccccc2)CC3C(F)(F)F)sc2c1CCCC2` (stereo unspecified), with -8.8%.

Regarding `O=S(=O)(Nc1ccccn1)c1cccc(S(=O)(=O)c2ccc(Cl)cc2)c1`, the max response was 1.04%. Then `Cc1ccn(-c2cccc(-n3ccc(C)n3)n2)n1`, with 91.1% (active); and `CCc1nnc(NC(=O)[C@@H](NC(=O)c2cccc(C)c2)C(C)C)s1`, with -2.22%; and `CC(C)c1nc2ccc(C(=O)O)cc2[nH]1`, with 7.51%. Under `CCN(CC)CCCNC(=O)CCc1ccccc1` stands 10.2%. Then `CCCOc1cccc(C(=O)NCCCNC(=O)c2cccnc2)c1`, with -1.77%; and `Cc1ccccc1OCC(=O)Nc1nc(C)c(C(=O)N(C)C)s1`, with 7.85%. For the molecule `C/C(CC(=O)NCc1ccc(Cl)cc1)=N\NC(=O)COc1ccc(C)cc1Br`, the max response is -1.26%. Then `O=C(NCCN1CCOCC1)Nc1cccc(Cl)c1`, with 20.1%; and `COc1ccc(CCNC(=O)CSc2nc(-c3ccc(OC)c(OC)c3)ccc2C#N)cc1`, with -0.296%.

As for `CC(C)(C)NS(=O)(=O)c1ccc(NC(=O)C2CCCO2)cc1` (stereo unspecified), the max response is -3.65%.

In the case of `CCOC(=O)/C(=N\Nc1ccccc1Cl)N(C)C1CCS(=O)(=O)C1` (stereo unspecified), the max response is -5.92%. Under `CC(C)C(O)C1CCN(Cc2nc(Cc3ccccc3Cl)no2)CC1` (stereo unspecified) stands -3.2%; under `Cc1cccc(NC(=O)Nc2nnc(-c3ccccc3)o2)c1`, 2.04%; under `S=c1[nH]cc(-c2ccc(Cl)cc2)n1-c1ccccc1`, 9.09%. Under `Cc1ccc(C(=O)NC2CCN(C(=O)Nc3ccccc3Cl)CC2)cc1` stands -2.19%; under `CN(Cc1ccccn1)Cc1nc(-c2ccc(Cl)cc2)no1`, 20% (active); under `Cc1oc2c(C)c3oc(=O)c(CC(=O)N[C@@H](CC(C)C)C(=O)N[C@@H](Cc4ccccc4)C(=O)O)c(C)c3cc2c1C`, -3.89%. Then `O=C(N/N=C/c1ccc(O)c(O)c1)C1c2ccccc2Oc2ccccc21`, with -0.597%; and `CCn1c(=O)c(C(=O)NCc2ccc3c(c2)OCO3)c(O)c2ccccc21`, with -2.8%; and `COc1ccccc1-n1c(O)c(C=NC2CC2)c(=O)[nH]c1=O`, with -4.22%. For `Cc1ccc(-n2nc3ccc(NC(=O)/C=C/c4ccco4)cc3n2)cc1C`, the max response is 30.3%.

Regarding `CC(=O)/C(=N\Nc1ccc(Cl)cc1Cl)Sc1cccc2cccnc12`, the max response was 19.1% (active). Consider `CC(Cc1cccs1)NC(=O)c1cccc(Cl)c1` (stereo unspecified), for which the max response is 54.9% (active). Take `CC(=O)C1=C(O)C(=O)N(c2ccc(S(N)(=O)=O)cc2)C1c1ccccc1F` (stereo unspecified): the max response is -0.999%. For `Cn1cnnc1SCc1nnc(-c2ccccc2Br)o1`, the max response was 24% (active).

Turning to `CC1CCN(c2ccc(C(=O)NCc3ccc4c(c3)OCO4)cc2[N+](=O)[O-])CC1`, the max response is -5.58%. Turning to `Cc1nc(-c2ccc(NC(=O)c3cccs3)cc2)cs1`, the max response was 23.7% (active).

For the molecule `O=C(c1ccccc1)C(Cn1cncn1)C(Sc1ccccc1)c1ccccc1` (stereo unspecified), the max response was -6.69%.
